Some test systems named below: T-47D breast; BT-549 breast; MDA-MB-435 melanoma; SW-620 colon; MCF7 breast; HCT-116 colon; HCC-2998 colon; KM12 colon.
Common to all, as to assay: NCI-60 one-dose screen, 48 h (100 = growth as untreated, 0 = no growth, -100 = all killed)
Common to all, as to conditions: 10 µM unless noted

This is part of a sample that, as a whole, favours compounds with a hit. Of some 83,000 tested, about 20% had one in any assay.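 The test compound was applied at a single concentration to cells in 96-well plates for 48 hours, and percent growth was recorded.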 Values without a mark were called inactive. Active and inactive are the calls of the source. Rule for the calls: active = growth percent below 10; inactive = the rest.

Consider `CN(C)CCNC(=O)n1cc(-c2ccncc2)c(-c2cc(O)cc(Cl)c2)n1`, for which the growth in the test on T-47D breast was 106%; in the test with BT-549 breast, 102%; in the test on MDA-MB-435 melanoma, 51.1%; with SW-620 colon, 109%; in the test on MCF7 breast, 102%; with HCT-116 colon it was 86.2%. The values for the growth in the test on HCC-2998 colon and in the test with KM12 colon were 119% and 106%, respectively.
As for `Nc1nc(NC2CC2)cc(-c2cccc(Cl)c2Cl)n1`, the growth in the test with T-47D breast was 32.2%; in the test on BT-549 breast, 54.7%; in the test with MDA-MB-435 melanoma, -12.2% (active); with SW-620 colon, 21.5%; in the test with MCF7 breast it was 20.3%; with HCT-116 colon, 42.2%. Also, the growth was 55.8% with HCC-2998 colon and 47.8% in the test on KM12 colon.
Consider `CCN(CC)CCCC(C)Nc1ccnc2ccc(Oc3ccccc3)cc12` (stereo not drawn), for which the growth is 70.7% in the test with T-47D breast; 67.3% in the test on BT-549 breast; 25.8% with MDA-MB-435 melanoma; 81.3% in the test on SW-620 colon; 69% in the test on MCF7 breast; 48.7% with HCT-116 colon. The figures for the growth with HCC-2998 colon and with KM12 colon were 84% and 86.3%, respectively.
With `CCN1C(=O)/C(=C/N2N=C(c3ccc(Cl)cc3)CC2c2ccc(OC)cc2)SC1=S` (stereo not drawn), the growth in the test with T-47D breast was 70.1%; with BT-549 breast it was 85.1%; in the test with MDA-MB-435 melanoma, 97.1%; in the test with SW-620 colon, 97.6%; in the test on MCF7 breast it was 82.4%; in the test on HCT-116 colon, 85.8%. Further, the results for the growth in the test on HCC-2998 colon and with KM12 colon were 97.7% and 97.6%, respectively.
Regarding `CC(C)CC(=O)C(CCc1ccccn1)C(C)C` (stereo not drawn), the growth in the test with T-47D breast was 96.3%; in the test with BT-549 breast it was 108%; with MDA-MB-435 melanoma, 104%; in the test on SW-620 colon, 104%; in the test with MCF7 breast, 104%; in the test on HCT-116 colon it was 105%. For the same molecule, the values for the growth with HCC-2998 colon and with KM12 colon were 106% and 113%, respectively.
Take `c1ccc2oc(-c3cnc4nonc4n3)cc2c1`: the growth in the test on T-47D breast was 79.7%; with BT-549 breast it was 95.8%; in the test with MDA-MB-435 melanoma it was 109%; in the test with SW-620 colon, 94%; in the test with MCF7 breast, 88.5%; in the test with HCT-116 colon, 90.1%. Moreover, the figures for the growth in the test on HCC-2998 colon and in the test on KM12 colon were 120% and 112%, respectively.
Turning to `O=C(O)c1cc2cc(OCc3ccccc3)ccc2[nH]1`, the growth with T-47D breast was 101%; in the test with BT-549 breast, 84.9%; with MDA-MB-435 melanoma, 111%; in the test with SW-620 colon, 102%; in the test with MCF7 breast, 62.4%; in the test with HCT-116 colon, 100%. Further, the growth with HCC-2998 colon is 104%; in the test with KM12 colon it was 96.8%.
`CC(NC(=O)c1ccccc1)C(=O)Nc1ccccc1` (stereo not drawn): the growth is 117% in the test with T-47D breast; 104% in the test on BT-549 breast; 112% in the test with MDA-MB-435 melanoma; 108% with SW-620 colon; 97.9% with MCF7 breast; 97.2% in the test with HCT-116 colon. The growth was 99.4% in the test with HCC-2998 colon and 108% with KM12 colon.
Take `COc1cccc(-c2cc(-c3cccs3)c(C#N)c(=O)[nH]2)c1`: the growth in the test on T-47D breast was 93.3%; in the test with BT-549 breast it was 113%; in the test on MDA-MB-435 melanoma, 103%; in the test on SW-620 colon it was 105%; in the test with MCF7 breast, 94.2%; with HCT-116 colon it was 101%. Further, the growth was 125% with HCC-2998 colon and 101% with KM12 colon.
`Cc1cc(C#Cc2ccc(C(C)(C)C)cc2)ccc1-n1c(/C=C/c2c(Cl)cccc2Cl)nc2ccccc2c1=O`: the growth in the test on T-47D breast is 82.5%; in the test on BT-549 breast it was 105%; in the test with MDA-MB-435 melanoma, 98%; in the test with SW-620 colon it was 85.5%; with MCF7 breast it was 85.9%; with HCT-116 colon, 89.2%. In addition, the growth was 99.3% in the test with HCC-2998 colon and 98.6% with KM12 colon.
For the molecule `Cc1cccc(N=NC(=S)NNc2cccc(C)c2)c1`, the growth is 97.6% in the test on T-47D breast; 134% in the test with BT-549 breast; 112% with MDA-MB-435 melanoma; 107% in the test with SW-620 colon; 92.8% in the test on MCF7 breast; 109% with HCT-116 colon. Moreover, the growth was 104% in the test with HCC-2998 colon and 124% in the test with KM12 colon.
Consider `COc1cnc2c(c1)C(=O)c1c-2n(CCCN2CCN(C)CC2)c(=O)c2cc(Cl)ccc12`, for which the growth with T-47D breast is 8.74% (active); with BT-549 breast, 56.5%; in the test on MDA-MB-435 melanoma it was 38%; in the test with SW-620 colon, 1.45% (active); in the test on MCF7 breast it was 20.8%; in the test on HCT-116 colon, 32%. The growth is 66.8% in the test on HCC-2998 colon and 45.5% in the test with KM12 colon.
Regarding `O=C(N/N=C\c1cc(Br)ccc1O)c1ccncc1`, the growth in the test with T-47D breast is -3.65% (active); in the test on BT-549 breast it was 45.2%; in the test with MDA-MB-435 melanoma, 64.1%; with SW-620 colon it was 37.7%; with MCF7 breast it was 2.38% (active); with HCT-116 colon it was 21%. Besides, the growth with HCC-2998 colon is 42.7%; in the test on KM12 colon, 25.8%.
For the molecule `CC(C)CCSc1nc(-c2ccc(F)cc2)c(C#N)c(N2CCCCC2)n1`, the growth in the test on T-47D breast was 79%; with BT-549 breast it was 91.4%; with MDA-MB-435 melanoma, 100%; with SW-620 colon, 95.6%; in the test on MCF7 breast, 93.6%; with HCT-116 colon it was 88%. Further, the growth in the test with HCC-2998 colon was 102%; in the test on KM12 colon, 94.5%.
In the case of `COc1ccc(-c2cnnn2-c2nonc2-n2cccc2)cc1`, the growth is 44.8% with T-47D breast; 47.6% in the test with BT-549 breast; -44.1% (active) with MDA-MB-435 melanoma; 19.1% in the test with SW-620 colon; 14.5% in the test with MCF7 breast; 8.3% (active) with HCT-116 colon. In addition, the growth with HCC-2998 colon was 6.73% (active); with KM12 colon, 3.78% (active).
For `CC(C)(c1ccccc1)c1cc(O)c(C(C)(C)c2ccccc2)cc1O`, the growth in the test on T-47D breast is -0.998% (active); with BT-549 breast, 20.6%; in the test with MDA-MB-435 melanoma, 35.1%; in the test with SW-620 colon, 31.3%; in the test with MCF7 breast, 12.3%; with HCT-116 colon, 9.74% (active). The growth with HCC-2998 colon was 61%; with KM12 colon, 19.4%.
